Laboratory results reported in PubChem BioAssay (NCATS).
Inconclusive results are not listed. Active and inactive are the calls of the source. The call rests on the fitted dose curve; in most records, active means well fitted cell-killing curve with a large enough effect; inconclusive means small, poorly fitted or top-dose-only effect, or effect the other way; inactive means no such curve, though single readings can be large or run the other way.

Key:
[1] = Quantitative High-Throughput drug screen in 47 multiple myeloma cell lines against the NCATS MIPE library collection: KMS34_JCRB cell viability assay (AID 1918985); details: KMS34 myeloma viability, CellTiter-Glo ATP luminescence, 48 h; series mostly up to 45.8 µM; further: nearly all actives have a fitted effect of over 40% in size
In short: (§1)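 ATP-based luminescence (CellTiter-Glo, 5 min RT incubation) quantified surviving cells following two days' treatment with MIPE 4.0 agents at 37 °C, 5% CO2.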

[2] = Quantitative High-Throughput drug screen in 47 multiple myeloma cell lines against the NCATS MIPE library collection: OCIMY5_PLB cell viability assay (AID 1918988); details: OCI-MY5 myeloma viability, ATP luminescence, 48 h; series mostly up to 45.8 µM; further: nearly all actives have a fitted effect of over 65% in size
In short: as §1

[3] = Quantitative High-Throughput drug screen in 47 multiple myeloma cell lines against the NCATS MIPE library collection: OPM1_PLB cell viability assay (AID 1918989); details: CellTiter-Glo, 48 h; series mostly up to 45.8 µM; further: nearly all actives have a fitted effect of over 40% in size
In short: as §1

[4] = Quantitative High-Throughput drug screen in 47 multiple myeloma cell lines against the NCATS MIPE library collection: XG6_PLB cell viability assay (AID 1919865); details: XG6 myeloma viability, CellTiter-Glo ATP luminescence, 48 h; series mostly up to 45.8 µM; further: nearly all actives have a fitted effect of over 40% in size
In short: as §1

[5] = Quantitative High-Throughput drug screen in 47 multiple myeloma cell lines against the NCATS MIPE library collection: XG1_PLB cell viability assay (AID 1919866); details: CellTiter-Glo ATP, 48 h; series mostly up to 45.8 µM; further: nearly all actives have a fitted effect of over 35% in size
In short: as §1

[6] = Quantitative High-Throughput drug screen in 47 multiple myeloma cell lines against the NCATS MIPE library collection: OCIMY7_PLB cell viability assay (AID 1918987); details: OCI-MY7 myeloma viability, CellTiter-Glo ATP, 48 h; viability (% of DMSO): at 45.8 µM (top of the series); further: nearly all actives have a fitted effect of over 65% in size
In short: as §1

[7] = Quantitative High-Throughput drug screen in 47 multiple myeloma cell lines against the NCATS MIPE library collection: SKMM1_PLB cell viability assay (AID 1919863); details: SKMM1 myeloma viability, CellTiter-Glo ATP, 48 h; viability: active compounds read low; further: nearly all actives have a fitted effect of over 35% in size
In short: as §1

[8] = Quantitative High-Throughput drug screen in 47 multiple myeloma cell lines against the NCATS MIPE library collection: U266_ATCC cell viability assay (AID 1919864); details: U266 myeloma viability, CellTiter-Glo ATP luminescence, 48 h; series mostly up to 45.8 µM; further: nearly all actives have a fitted effect of over 35% in size
In short: as §1

[9] = Quantitative High-Throughput drug screen in 47 multiple myeloma cell lines against the NCATS MIPE library collection: L363_DSMZ cell viability assay (AID 1918984); details: L363 myeloma viability, CellTiter-Glo ATP luminescence, 48 h; series mostly up to 45.8 µM; further: nearly all actives have a fitted effect of over 40% in size
In short: as §1
Potency means the concentration at half of the fitted maximal effect.

C[C@]12CC[C@@H]3c4ccc(O)cc4CC[C@H]3[C@H]1C[C@@H](O)[C@H]2O
active: Potency [2] 3.32 µM | Potency [4] 5.9 µM
inactive: Potency [1] | Potency [3] | Potency [5]

CC1(C)CCC2=C(O1)c1ccccc1C(=O)C2=O
active: Potency [1] 13.2 µM | Potency [6] 3.32 µM | Potency [2] 18.7 µM | Potency [3] 20.9 µM | Potency [7] 20.9 µM | Potency [8] 20.9 µM

CC1(C)CCC(CN2CCN(c3ccc(C(=O)NS(=O)(=O)c4ccc(NCC5CCOCC5)c([N+](=O)[O-])c4)c(Oc4cnc5[nH]ccc5c4)c3)CC2)=C(c2ccc(Cl)cc2)C1
active: Potency [1] 16.6 µM | Potency [6] 0.59 µM | Potency [2] 0.0148 µM | Potency [3] 5.26 µM | Potency [7] 20.9 µM

CO[C@H]1C(=O)[C@]2(C)[C@@H](OC)C[C@H]3OC[C@@]3(OC(C)=O)[C@H]2[C@H](OC(=O)c2ccccc2)[C@]2(O)C[C@H](OC(=O)[C@H](O)[C@@H](NC(=O)OC(C)(C)C)c3ccccc3)C(C)=C1C2(C)C
inactive: Potency [1] | Potency [6] | Potency [2] | Potency [3] | viability [7] 65.2%

COc1cc(O)c2c(c1)C(=O)c1cc(C)cc(O)c1C2=O
inactive: Potency [9] | viability [7] 131% | Potency [4]

COc1cccc([C@@H](C)NCCCc2ccccc2Cl)c1
inactive: Potency [1] | Potency [2] | Potency [3] | viability [7] 122%

CC[C@@]1(O)C[C@H](O[C@H]2C[C@H](N(C)C)[C@H](O[C@H]3C[C@H](O)[C@H](O[C@H]4CCC(=O)[C@H](C)O4)[C@H](C)O3)[C@H](C)O2)c2c(cc3c(c2O)C(=O)c2c(O)cccc2C3=O)[C@@H]1C(=O)OC
active: Potency [1] 2.09 µM | Potency [6] 0.372 µM | Potency [2] 0.0935 µM | Potency [3] 0.833 µM | Potency [7] 0.833 µM | Potency [4] 0.296 µM | Potency [5] 0.132 µM

NC(=O)c1cccc(-c2cc(Nc3ccc(OC(F)(F)F)cc3)ncn2)c1
active: Potency [9] 8.33 µM | Potency [3] 18.7 µM | Potency [4] 16.6 µM

CC(C)(Cc1ccc2ccccc2c1)NC[C@@H](O)COc1cccc(Cl)c1C#N
active: Potency [3] 6.62 µM
inactive: Potency [1] | viability [7] 126% | Potency [4]

CC(=Cc1ccccc1)C=C1SC(=S)N(CC(=O)O)C1=O
inactive: Potency [1] | Potency [3] | viability [7] 123% | Potency [4] | Potency [5]

Cc1ccccc1C(C(=O)NC1CCCCC1)N(C(=O)Cn1ccnc1C)c1cccc(F)c1 (centres undefined)
inactive: Potency [3] | Potency [4] | Potency [5]
active: Potency [1] 20.9 µM | Potency [2] 23.5 µM | Potency [7] 0.469 µM | Potency [8] 5.26 µM

C[C@H](NC(=O)C(=O)Nc1ccccc1C(C)(C)C)C(=O)N[C@@H](CC(=O)O)C(=O)COc1c(F)c(F)cc(F)c1F
inactive: Potency [3] | Potency [5]
active: Potency [9] 0.833 µM | Potency [7] 16.6 µM

C[C@H]1[C@H](NC(=O)C(=NOC(C)(C)C(=O)O)c2csc(N)n2)C(=O)N1S(=O)(=O)O
inactive: Potency [1] | Potency [3] | viability [7] 114%
active: Potency [8] 14.8 µM

Clc1ccc(-c2nc3sccn3c2C=NOCc2ccc(Cl)c(Cl)c2)cc1
inactive: Potency [1] | Potency [3] | viability [7] 102%

CC(=O)Nc1ccc([C@H](C)C(=O)Nc2ncc(C(C)C)s2)cc1
active: Potency [1] 3.72 µM | Potency [2] 0.743 µM | Potency [3] 5.26 µM | Potency [7] 8.33 µM | Potency [4] 0.0935 µM

Cc1ccc([C@@H]2O[C@H](CO)[C@@H](O)[C@H](O)[C@@H]2O)cc1Cc1ccc(-c2ccc(F)cc2)s1
inactive: viability [7] 118%
active: Potency [1] 23.5 µM | Potency [3] 20.9 µM

CC(C)OC(=O)CCCC=CC[C@@H]1[C@H](C=C[C@@H](O)COc2cccc(C(F)(F)F)c2)[C@H](O)C[C@@H]1O
active: Potency [1] 13.2 µM | Potency [6] 14.8 µM | Potency [2] 16.6 µM | Potency [3] 18.7 µM | Potency [7] 20.9 µM | Potency [8] 20.9 µM | Potency [4] 16.6 µM | Potency [5] 18.7 µM

CCn1c(C(=O)N(C2CC2)C2CC2)cc2c3c(ncn3C)c(Nc3cc(C)n(C)n3)nc21
active: Potency [6] 14.8 µM | Potency [3] 20.9 µM | Potency [4] 13.2 µM
inactive: Potency [1] | viability [7] 128%

N[C@H](CSC(c1ccccc1)(c1ccccc1)c1ccccc1)C(=O)O
inactive: Potency [8]
active: Potency [1] 9.35 µM | Potency [6] 7.43 µM | Potency [2] 9.35 µM | Potency [3] 5.9 µM | Potency [7] 10.5 µM | Potency [4] 6.62 µM

NC1CCC(Nc2nc(Nc3ccc(C(=O)N4CCCCC4)cc3)c3ncn(-c4cccc(F)c4)c3n2)CC1 (centres undefined)
inactive: Potency [9] | Potency [3] | viability [7] 125% | Potency [8] | Potency [4] | Potency [5]

CCC(=O)NC[C@H](Cc1ccc(OCCc2nc(-c3ccccc3)oc2C)cc1)NC(C)=CC(=O)c1ccc(C(F)(F)F)cc1
inactive: Potency [3]
active: Potency [1] 23.5 µM | Potency [2] 18.7 µM | Potency [7] 18.7 µM | Potency [4] 16.6 µM
